# Screens (PubChem)
# Hits are enriched below; roughly 2.6% of the tested compounds scored in any of these assays.
# mut p53 SMM: binds human mutant p53 on microarray; small molecule microarray binding, anti-GST fluorescence; calls only; hit rate 0.4% among 17,000; AID 624136;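 active = compounds whose four printed spots each glow above background more than chance allows, each with a p-value under 7%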
# STAT3 SMM: STAT3 (human) binding; P40763; hit rate 0.2% among 17,000; AID 624138; Small molecule microarray, His-STAT3 binding, anti-His fluorescence; calls only;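 active = compounds whose four printed spots each show fluorescence over background unusually high for their array block, chance value under 7%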
# Target sequence (P40763 whole entry, looked up): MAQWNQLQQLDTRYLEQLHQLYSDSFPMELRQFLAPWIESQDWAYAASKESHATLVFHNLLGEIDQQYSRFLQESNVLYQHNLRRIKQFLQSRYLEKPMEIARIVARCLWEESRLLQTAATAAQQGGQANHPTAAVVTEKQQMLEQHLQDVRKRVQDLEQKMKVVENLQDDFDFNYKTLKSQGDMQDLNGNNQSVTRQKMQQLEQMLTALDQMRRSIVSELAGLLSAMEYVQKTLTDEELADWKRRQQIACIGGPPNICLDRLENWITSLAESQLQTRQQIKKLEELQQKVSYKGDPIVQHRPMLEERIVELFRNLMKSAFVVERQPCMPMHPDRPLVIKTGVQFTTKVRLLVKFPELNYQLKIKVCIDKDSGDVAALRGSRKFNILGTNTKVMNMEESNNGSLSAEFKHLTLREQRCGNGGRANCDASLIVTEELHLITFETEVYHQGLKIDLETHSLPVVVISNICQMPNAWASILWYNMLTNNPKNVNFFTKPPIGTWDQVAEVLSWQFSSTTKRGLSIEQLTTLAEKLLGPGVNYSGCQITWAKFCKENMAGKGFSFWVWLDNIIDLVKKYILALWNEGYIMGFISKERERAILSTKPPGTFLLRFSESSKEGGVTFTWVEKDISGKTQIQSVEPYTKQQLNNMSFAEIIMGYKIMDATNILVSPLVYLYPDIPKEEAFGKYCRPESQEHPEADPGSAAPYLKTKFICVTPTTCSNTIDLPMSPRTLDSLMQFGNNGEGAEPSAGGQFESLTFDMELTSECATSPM
# NFkB binder: binders of human NF-kappa-B p105; hit rate 1.3% among 17,000; calls only; P19838; AID 624139; Small molecule microarray, anti-His fluorescence binding;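 active = spot fluorescence over background significantly raised, with a chance value under 7% in all four replicate spots of the compound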;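 note: probe protein is his-tagged human p50 processed subunit at 1 µg/ml; raw spot fluorescence signals with no normalization applied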
# Myc binder: c-Myc (human) binding; P01106; small molecule microarray, His-c-Myc binding, anti-His fluorescence; calls only; hit rate 1.5% among 17,000; AID 624141;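 active = spot fluorescence over background with P-value below 7% in all four replicate spots, showing protein binding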;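 note: score is binary with 100 for all four spots passing and 0 otherwise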
# p53 PUMA act: re-activators of the mutant p53 pathway | SW480 PUMA-promoter luciferase, p53 mutant reactivation | activation, % at 9.98 µM | hit rate 1.5% among 28,000 | AID 624151; in the data active = activation above about 52%
# The depositor's hits bear a star; i = inactive; x = no result given; + = active, no number.
SMILES,mut p53 SMM,STAT3 SMM,NFkB binder,Myc binder,p53 PUMA act
COc1ccc(CCNC(=O)c2cc(-c3ccccn3)nc3c(Cl)cccc23)cc1OC,x,x,x,x,-16.8
O=C(O)CCC(=O)Nc1ccc(Br)c(Cl)c1,i,i,i,i,-11.3
Cc1ccc(S(=O)(=O)N[C@H](C(=O)NCCn2cc(CN3C(=O)COC[C@H]3c3ccccc3)nn2)C(C)C)cc1,+,i,i,i,x
COC(=O)[C@H]1CC[C@H](OC(C)=O)[C@]2(C)CC[C@@H](C(C)C)[C@@H](OC(=O)/C=C/c3ccccc3)C12 (stereo partly specified),i,i,+,+,0.5
COCC(C)NCc1ccc(OC)c(OC)c1OC (stereo unspecified),i,i,i,+,-8.1
C[C@@H]1CN([C@@H](C)CO)C(=O)Cc2cc(NC(=O)Cn3cnnn3)ccc2O[C@H]1CN(C)S(=O)(=O)c1cn(C)cn1,i,i,i,i,x
CNC[C@@H]1Oc2ncc(C#Cc3ccccc3)cc2C(=O)N([C@H](C)CO)C[C@@H]1C,i,i,+,+,2.1
O=C1c2ccccc2C(=O)N1OS(=O)(=O)c1cccc2cccnc12,i,i,i,i,-7.3
Cc1nn(C(=O)Cn2nc([N+](=O)[O-])cc2C)c(C)c1Cl,i,i,i,+,13.8
CC(C)NC(=O)Nc1ccc2c(c1)C(=O)N([C@H](C)CO)C[C@@H](C)[C@@H](CN(C)S(=O)(=O)c1ccccc1)O2,i,i,i,i,x
C[C@H](CO)N1C[C@H](C)[C@@H](CN(C)C(=O)Nc2ccccc2)OCCCC[C@H](C)Oc2ccc(NC(=O)Nc3ccccc3)cc2C1=O,i,i,+,+,-2.0
COc1ccc(OC)c(S(=O)(=O)ON2C(=O)c3ccccc3C2=O)c1,i,i,i,+,-7.8
O=C(O)CCC(=O)Nc1ccc(Br)c2cccnc12,i,i,i,+,2.8
Cc1cc(C)c(NC(=O)CSc2nc3ccc(NC(=O)c4ccccc4C)cc3s2)c(C)c1,x,x,x,x,-6.1
C[C@@H]1CCCCO[C@@H](CN(C)S(=O)(=O)c2ccccc2)[C@H](C)CN([C@H](C)CO)C(=O)c2cc(N(C)C)ccc2O1,i,i,i,i,-21.0
CC(C)NC(=O)N(C)C[C@@H]1Oc2ncc(C#Cc3ccc(C(F)(F)F)cc3)cc2C(=O)N([C@H](C)CO)C[C@@H]1C,+,i,+,+,-12.7
C[C@@H]1CN([C@@H](C)CO)C(=O)c2cc(NC(=O)C3CCCCC3)ccc2O[C@@H](C)CCCCO[C@H]1CN(C)C(=O)Nc1ccccc1,i,i,i,i,3.9
CNC[C@@H]1Oc2ccc(NC(=O)C3CC3)cc2C(=O)N([C@H](C)CO)C[C@H]1C,i,i,+,+,9.2
Cc1cc([N+](=O)[O-])nn1CC(=O)Nc1cc(Cl)cc(Cl)c1,x,x,x,x,-6.6
O=C(N[C@@H](Cc1ccccc1)Cn1cc(CN2C(=O)COC[C@H]2c2ccccc2)nn1)c1ccccc1,+,i,i,i,x
CCOC(=O)c1cc(-c2ccccc2)sc1NC(=S)Nc1cnccn1,i,i,i,i,-31.5
COc1cc(-c2nc3sc4c(c3c(=O)[nH]2)CCCC4)cc(Br)c1OCC(=O)O,i,i,+,+,-5.0
Cc1sc(NC(=O)c2cnccn2)c(C(N)=O)c1-c1ccccc1,x,x,x,x,98.8*
